{"source": "PubChem BioAssay AID1159580", "about": "(chemical genetic matrix, 2015)", "assay": "chemical genetic growth profiling, strain panel (AID 1159580);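 further: tested at 20 µM; growth read once vehicle control cultures reached saturation at 30 °C; 1 = growth at the plate median or of vehicle wells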", "details": "S. cerevisiae deletion strains, growth OD", "note": "“And” between values parts separate entries of the source, which are not always exact repeats. Identical values can stand only once. Screen size: about 5,500 compounds; about 2,000 (36%) were called active. Roughly 18% stayed inconclusive and do not appear here. No stated cut-off is given here; in the data, active means normalized growth mostly below about 0.91 (no sharp cut-off); inconclusive means no clear call, values can overlap the other calls; inactive means mostly above about 0.92. This is one part of the list.", "data": [{"smiles": "CC(C)=CCCC1(C)C=Cc2c(O)c3c(c(CC=C(C)C)c2O1)OC12C(=CC4CC1C(C)(C)OC2(C/C=C(/C)C(=O)O)C4=O)C3=O", "note": "(configuration not stated)", "values": [{"measurement": "normalized growth", "setting": "locus YAL013W, strain DEP1, stronger effect = lower value", "result": "0.887 (active)"}, {"measurement": "normalized growth", "setting": "locus YAL021C, strain ccr4, stronger effect = lower value", "result": "0.954 (inactive)"}, {"measurement": "normalized growth", "setting": "locus YAL026C, strain drs2, stronger effect = lower value", "result": "0.895 (active)"}, {"measurement": "normalized growth", "setting": "locus YAL030W, strain snc1, stronger effect = lower value", "result": "0.925 (active)"}, {"measurement": "normalized growth", "setting": "locus YBL061C, strain skt5, stronger effect = lower value", "result": "0.87 (active)"}, {"measurement": "normalized growth", "setting": "locus YBR009C, strain hhf1, stronger effect = lower value", "result": "0.803 (active)"}, {"measurement": "normalized growth", "setting": "locus YBR021W, strain FUR4, stronger effect = lower value", "result": "0.99 (inactive)"}, {"measurement": "normalized growth", "setting": "locus YBR023C, strain chs3, stronger effect = lower value", "result": "0.84 (active)"}, {"measurement": "normalized growth", "setting": "locus YBR171W, strain sec66, stronger effect = lower value", "result": "0.979 (inactive)"}, {"measurement": "normalized growth", "setting": "locus YBR229C, strain ROT2, stronger effect = lower value", "result": "0.988 (inactive)"}, {"measurement": "normalized growth", "setting": "locus YBR231C, strain swc5, stronger effect = lower value", "result": "0.559 (active)"}, {"measurement": "normalized growth", "setting": "locus YBR279W, strain paf1, stronger effect = lower value", "result": "0.815 (active)"}, {"measurement": "normalized growth", "setting": "locus YCL011C, strain gbp2, stronger effect = lower value", "result": "0.835 (active)"}, {"measurement": "normalized growth", "setting": "locus YCL016C, strain dcc1, stronger effect = lower value", "result": "0.853 (active)"}, {"measurement": "normalized growth", "setting": "locus YCL029C, strain bik1, stronger effect = lower value", "result": "0.987 (inactive)"}, {"measurement": "normalized growth", "setting": "locus YCL061C, strain MRC1, stronger effect = lower value", "result": "0.907 (active)"}, {"measurement": "normalized growth", "setting": "locus YCL069W, strain vba3, stronger effect = lower value", "result": "0.945 (inactive)"}, {"measurement": "normalized growth", "setting": "locus YCR088W, strain abp1, stronger effect = lower value", "result": "0.943 (inactive)"}, {"measurement": "normalized growth", "setting": "locus YDL005C, strain med2, stronger effect = lower value", "result": "0.959 (inactive)"}, {"measurement": "normalized growth", "setting": "locus YDL035C, strain GPR1, stronger effect = lower value", "result": "0.736 (active)"}, {"measurement": "normalized growth", "setting": "locus YDL040C, strain nat1, stronger effect = lower value", "result": "0.959 (inactive)"}, {"measurement": "normalized growth", "setting": "locus YDL074C, strain BRE1, stronger effect = lower value", "result": "0.691 (active)"}, {"measurement": "normalized growth", "setting": "locus YDL101C, strain DUN1, stronger effect = lower value", "result": "0.894 (inactive)"}, {"measurement": "normalized growth", "setting": "locus YDL185W, strain tfp1, stronger effect = lower value", "result": "0.986 (inactive)"}, {"measurement": "normalized growth", "setting": "locus YDL192W, strain arf1, stronger effect = lower value", "result": "0.901 (active)"}, {"measurement": "normalized growth", "setting": "locus YDR001C, strain nth1, stronger effect = lower value", "result": "0.952 (inactive)"}, {"measurement": "normalized growth", "setting": "locus YDR069C, strain doa4, stronger effect = lower value", "result": "0.821 (active)"}, {"measurement": "normalized growth", "setting": "locus YDR101C, strain arx1, stronger effect = lower value", "result": "0.93 (inactive)"}, {"measurement": "normalized growth", "setting": "locus YDR137W, strain rgp1, stronger effect = lower value", "result": "0.713 (active)"}, {"measurement": "normalized growth", "setting": "locus YDR150W, strain NUM1, stronger effect = lower value", "result": "0.932 (inactive)"}, {"measurement": "normalized growth", "setting": "locus YDR159W, strain sac3, stronger effect = lower value", "result": "0.957 (inactive)"}, {"measurement": "normalized growth", "setting": "locus YDR162C, strain NBP2, stronger effect = lower value", "result": "0.296 (active)"}, {"measurement": "normalized growth", "setting": "locus YDR195W, strain ref2", "result": "1.11 (inactive)"}, {"measurement": "normalized growth", "setting": "locus YDR297W, strain sur2, stronger effect = lower value", "result": "0.889 (active)"}, {"measurement": "normalized growth", "setting": "locus YDR318W, strain mcm21, stronger effect = lower value", "result": "0.879 (active)"}, {"measurement": "normalized growth", "setting": "locus YDR334W, strain swr1, stronger effect = lower value", "result": "0.916 (inactive)"}, {"measurement": "normalized growth", "setting": "locus YDR335W, strain msn5, stronger effect = lower value", "result": "0.902 (active)"}, {"measurement": "normalized growth", "setting": "locus YDR388W, stronger effect = lower value", "result": "0.897 (active)"}, {"measurement": "normalized growth", "setting": "locus YDR392W, strain spt3, stronger effect = lower value", "result": "0.223 (active)"}, {"measurement": "normalized growth", "setting": "locus YDR502C, strain sam2, stronger effect = lower value", "result": "0.849 (active)"}, {"measurement": "normalized growth", "setting": "locus YEL003W, strain gim4, stronger effect = lower value", "result": "0.863 (active)"}, {"measurement": "normalized growth", "setting": "locus YEL037C, strain rad23, stronger effect = lower value", "result": "0.967 (inactive)"}, {"measurement": "normalized growth", "setting": "locus YEL061C, strain CIN8 (second series), stronger effect = lower value", "result": "0.935 (inactive)"}, {"measurement": "normalized growth", "setting": "locus YEL061C, strain CIN8, stronger effect = lower value", "result": "0.881 (active)"}, {"measurement": "normalized growth", "setting": "locus YER015W, strain faa2, stronger effect = lower value", "result": "0.785 (active)"}, {"measurement": "normalized growth", "setting": "locus YER016W, strain bim1, stronger effect = lower value", "result": "0.967 (inactive)"}, {"measurement": "normalized growth", "setting": "locus YER110C, stronger effect = lower value", "result": "0.98 (inactive)"}, {"measurement": "normalized growth", "setting": "locus YER111C, strain swi4, stronger effect = lower value", "result": "0.977 (inactive)"}, {"measurement": "normalized growth", "setting": "locus YER155C, strain BEM2 (second series), stronger effect = lower value", "result": "0.758 (active)"}, {"measurement": "normalized growth", "setting": "locus YER155C, strain BEM2, stronger effect = lower value", "result": "0.83 (active)"}, {"measurement": "normalized growth", "setting": "locus YER167W, strain BCK2, stronger effect = lower value", "result": "0.874 (active)"}, {"measurement": "normalized growth", "setting": "locus YFR010W, strain ubp6, stronger effect = lower value", "result": "0.891 (active)"}, {"measurement": "normalized growth", "setting": "locus YGL078C, strain dbp3, stronger effect = lower value", "result": "0.965 (inactive)"}, {"measurement": "normalized growth", "setting": "locus YGL086W, strain mad1, stronger effect = lower value", "result": "0.892 (active)"}, {"measurement": "normalized growth", "setting": "locus YGL167C, strain pmr1, stronger effect = lower value", "result": "0.915 (inactive)"}, {"measurement": "normalized growth", "setting": "locus YGL173C, strain kem1, stronger effect = lower value", "result": "0.82 (active)"}, {"measurement": "normalized growth", "setting": "locus YGL227W, strain vid30, stronger effect = lower value", "result": "0.985 (inactive)"}, {"measurement": "normalized growth", "setting": "locus YGL240W, strain doc1, stronger effect = lower value", "result": "0.966 (inactive)"}, {"measurement": "normalized growth", "setting": "locus YGL248W, strain PDE1, stronger effect = lower value", "result": "0.791 (active)"}, {"measurement": "normalized growth", "setting": "locus YGL253W, strain hxk2, stronger effect = lower value", "result": "0.877 (active)"}, {"measurement": "normalized growth", "setting": "locus YGR135W, strain pre9, stronger effect = lower value", "result": "0.885 (active)"}, {"measurement": "normalized growth", "setting": "locus YGR229C, strain SMI1, stronger effect = lower value", "result": "0.244 (active)"}, {"measurement": "normalized growth", "setting": "locus YGR252W, strain gcn5, stronger effect = lower value", "result": "0.882 (inactive)"}, {"measurement": "normalized growth", "setting": "locus YHR013C, strain ard1, stronger effect = lower value", "result": "0.605 (active)"}, {"measurement": "normalized growth", "setting": "locus YHR027C, strain rpn1, stronger effect = lower value", "result": "0.894 (active)"}, {"measurement": "normalized growth", "setting": "locus YHR030C, strain SLT2, stronger effect = lower value", "result": "0.85 (active) and 0.869 (inactive)"}, {"measurement": "normalized growth", "setting": "locus YHR079C, strain IRE1 (second series), stronger effect = lower value", "result": "0.98 (inactive)"}, {"measurement": "normalized growth", "setting": "locus YHR079C, strain IRE1, stronger effect = lower value", "result": "0.89 (inactive)"}, {"measurement": "normalized growth", "setting": "locus YHR094C, strain hxt1, stronger effect = lower value", "result": "0.983 (inactive)"}, {"measurement": "normalized growth", "setting": "locus YHR129C, strain ARP1, stronger effect = lower value", "result": "0.808 (active)"}, {"measurement": "normalized growth", "setting": "locus YHR142W, strain chs7, stronger effect = lower value", "result": "0.818 (active)"}, {"measurement": "normalized growth", "setting": "locus YHR200W, strain rpn10, stronger effect = lower value", "result": "0.914 (active)"}, {"measurement": "normalized growth", "setting": "locus YIL066C, strain RNR3, stronger effect = lower value", "result": "0.606 (active)"}, {"measurement": "normalized growth", "setting": "locus YIL073C, strain SPO22, stronger effect = lower value", "result": "0.796 (inactive)"}, {"measurement": "normalized growth", "setting": "locus YIL125W, strain kgd1, stronger effect = lower value", "result": "0.927 (active)"}, {"measurement": "normalized growth", "setting": "locus YIR030C, strain dcg1, stronger effect = lower value", "result": "0.967 (inactive)"}, {"measurement": "normalized growth", "setting": "locus YJL092W, strain hpr5, stronger effect = lower value", "result": "0.946 (inactive)"}, {"measurement": "normalized growth", "setting": "locus YJL095W, strain BCK1 (second series), stronger effect = lower value", "result": "0.871 (active)"}, {"measurement": "normalized growth", "setting": "locus YJL095W, strain BCK1, stronger effect = lower value", "result": "0.732 (active) and 0.878 (active)"}, {"measurement": "normalized growth", "setting": "locus YJL115W, strain asf1, stronger effect = lower value", "result": "0.951 (inactive)"}, {"measurement": "normalized growth", "setting": "locus YJL129C, strain trk1, stronger effect = lower value", "result": "0.653 (active)"}, {"measurement": "normalized growth", "setting": "locus YJL134W, strain LCB3, stronger effect = lower value", "result": "0.982 (inactive)"}, {"measurement": "normalized growth", "setting": "locus YJL154C, strain vps35, stronger effect = lower value", "result": "0.983 (inactive)"}, {"measurement": "normalized growth", "setting": "locus YJL164C, strain tpk1, stronger effect = lower value", "result": "0.758 (active)"}, {"measurement": "normalized growth", "setting": "locus YJL166W, strain qcr8, stronger effect = lower value", "result": "0.77 (active)"}, {"measurement": "normalized growth", "setting": "locus YJL168C, strain set2, stronger effect = lower value", "result": "0.98 (inactive)"}, {"measurement": "normalized growth", "setting": "locus YJL187C, strain SWE1 (second series), stronger effect = lower value", "result": "0.838 (active)"}]}]}
